Bioassay records deposited in PubChem by National Center for Advancing Translational Sciences (NCATS).
WRN helicase inh = blocks human WRN helicase; actives 0.46% (n = 360,000); Q14191; Potency, µM (series often up to 114 µM), for the others: at the highest dose activity change, negative = inhibition, most hits filed as inhibitors; WRN helicase unwinding, fluorescent forked duplex, kinetic; further: on the % scale 0 is the no-effect control and ±100 the full control effect; nearly all actives have a fitted effect of over 55% in size
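Kinetic fluorescence helicase assay: unwinding of a quenched forked DNA duplex (100 nM final) with 2 mM ATP final raises red fluorescence (525/598 nm). Compounds sat 15 min at room temperature with 20 nM WRN beforehand.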
Pol beta inh = inhibitors of human DNA polymerase beta; P06746; Pol beta primer extension/strand displacement, fluorescence kinetic; Potency, µM (doses to about 114 µM), for the others: at the highest dose activity change, negative = inhibition, hits mostly inhibitors; actives 1.3% (n = 340,000); AID 485314; further: on the % scale 0 is the no-effect control and ±100 the full control effect
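Preincubation: enzyme (10 nM) with compound, 15 min, RT. Reaction: substrate added to 50 nM final. Reads: 0 and 10 min. Analysis: normalized, Hill fit.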
FEN1 inh = blocks human flap endonuclease 1; Recombinant FEN1 flap cleavage, fluorescence, 15 min; Potency, µM (highest dose often 114 µM), for the others: at the top dose activity change, negative = inhibition, most hits filed as inhibitors; AID 588795; actives 0.35% (n = 390,000); P39748; further: on the % scale 0 is the no-effect control and ±100 the full control effect; nearly all actives have a fitted effect of over 65% in size
Target sequence (P39748 whole entry, looked up): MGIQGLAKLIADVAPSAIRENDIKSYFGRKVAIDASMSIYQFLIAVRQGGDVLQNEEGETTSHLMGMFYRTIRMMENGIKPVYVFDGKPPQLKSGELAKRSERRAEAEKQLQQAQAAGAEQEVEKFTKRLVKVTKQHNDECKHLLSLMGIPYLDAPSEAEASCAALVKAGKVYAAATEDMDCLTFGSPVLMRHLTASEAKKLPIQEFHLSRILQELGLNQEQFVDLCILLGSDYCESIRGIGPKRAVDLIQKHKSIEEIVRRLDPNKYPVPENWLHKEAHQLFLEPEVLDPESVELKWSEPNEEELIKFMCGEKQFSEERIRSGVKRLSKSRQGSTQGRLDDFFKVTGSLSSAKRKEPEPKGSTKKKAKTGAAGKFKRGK
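Potency values derive from four-parameter Hill fits of normalized qHTS data. The reaction used 10 nM FEN1 preincubated 15 min at room temperature with compound, then 50 nM DNA substrate, read at 0 and 15 min.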
POLK inh = blocks human DNA polymerase kappa activity; Q9UBT6; purified Pol kappa, fluorescent DNA synthesis assay, 10 min; Potency, µM (titrated, usually from 107 µM), without a hit: at the top dose activity, negative = inhibition, usual class: inhibitors; actives 0.53% (n = 400,000); further: on the % scale 0 is the no-effect control and ±100 the full control effect
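Activity was followed as the change in fluorescence between reads at 0 and 10 min after starting the reaction with 50 nM substrate. Beforehand, 10 nM polymerase had been preincubated with compound for 15 min at room temperature.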
Pol eta inh = inhibitors of human DNA polymerase eta | Potency, µM (top dose mostly 114 µM), inactives show at the highest dose activity change, negative = inhibition, most hits filed as inhibitors | AID 588591 | Q9Y253 | actives 1.2% (n = 390,000) | recombinant Pol eta, fluorescent DNA replication assay; further: on the % scale 0 is the no-effect control and ±100 the full control effect
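Pol eta (10 nM) was preincubated with compounds for 15 min at room temperature, after which fluorescent replication substrate (50 nM final) was added to start the reaction. Fluorescence was read kinetically at 0 and 10 min.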
POLI inh = DNA polymerase iota (human) inhibition. Q9UNA4. Pol iota fluorescent replication assay, 10 min. Potency, µM (doses to about 115 µM), for inactives: top-dose activity, negative = inhibition, usual class: inhibitors. actives 1% (n = 390,000). AID 588590
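Fluorescent replication assay read twice, at 0 min and 10 min after adding 50 nM (final) substrate. Enzyme (10 nM) and compounds were first incubated 15 min at room temperature; enzyme-free buffer wells were negative controls.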
Starred values were filed as active, the others as inactive; ? = inconclusive; / = no result given; [ ] = another dose, or the depositor's remark. A selection: hits, their analogues and other compounds. The true share with any hit is near 2.4%. The call rests on the fitted dose curve; in most records, active means well fitted curve in the direction sought with a large enough effect; inconclusive means small, poorly fitted or top-dose-only effect, or another doubt; inactive means no such curve, though single readings can be large; an effect the other way counts as inactive or inconclusive. Potency means the concentration at half of the fitted maximal effect.

SMILES	WRN helicase inh	Pol beta inh	FEN1 inh	POLK inh	Pol eta inh	POLI inh
Cc1ccc(NC(=O)C2CCCN(S(=O)(=O)c3ccc4c(c3)CCCC(=O)N4)C2)cc1N(C)C (stereo not given)	/	-1%	10%	-7%	-17%	24%
Cc1cc(-c2csc(N)n2)c(C)n1C	?	0%	?	-16%	?	?
Cc1c(C(=O)N/N=C/c2ccc(-c3ccccc3[N+](=O)[O-])o2)sc(N)c1C#N	?	-6%	10%	-12%	14µM*	56µM*
CCN(CC)S(=O)(=O)c1cc(NC(=O)Cn2ncc(Cl)c(Cl)c2=O)ccc1C	-35%	28µM*	-6%	71µM*	35µM*	25µM*
O=C(OCC(=O)N1N=C(c2ccc(Cl)cc2)CC1c1ccco1)c1cccnc1 (stereo not given)	?	/	?	45µM*	28µM*	?
CCC(=O)OCCNc1cc(Sc2nc3ccccc3[nH]2)c2nonc2c1[N+](=O)[O-]	?	-16%	-23%	-23%	?	?
CCC(Cn1nnc2ccccc2c1=O)NC(=O)Nc1cc(C)cc(C)c1 (stereo not given)	/	40%	-15%	3%	1%	13%
Cc1cc(F)ccc1NC(=O)CS(=O)(=O)c1cccc2nsnc12	/	2%	-3%	-7%[60.1 µM]	-15%	13%
O=C1NNC(c2ccccc2)=N/C1=C\c1ccco1	-27%	10µM*	-3%	-41%	?	?
CC(C)N(C)C1=CC(=O)C(N(C)C(C)C)=CC1=O	-34%	/	3%	?	8%	45µM*
CC(=O)c1cc(O)c2ccccc2c1O	-12%[11.6 µM]	?	?	3%	89µM*	4%
CCCN1C(=O)/C(=C/c2c(N3CCNC(=O)C3CC(=O)OC)nc3c(C)cccn3c2=O)SC1=S (stereo not given)	/	89µM*	/	/	/	/
Cc1cccc(NC(=O)c2cc(-c3ccco3)nc3ccccc23)n1	-36%	20%	-5%	-4%	-17%	-6%
CCOC(=O)CN1C(=O)S/C(=C\c2ccc(-c3cccc(C(=O)O)c3C)o2)C1=O	-3%[11.6 µM]	/	5%	-20%	?	?
Cc1ccc(C)c2c(C)ccnc12	/	/	12%	-9%	/	57%
Cc1cc(=O)[nH]c(/N=C(\N)Nc2ccc3c(c2)OCCO3)n1	2%	-4%	-6%	-9%	-15%	24%
CCOc1c2c(c(-c3ccc4c(c3)OCO4)c3cc(OC)c(OC)cc13)C(=O)OC2	/	/	-1%	11%	/	-17%
CC(=O)C1=C(c2ccc(Br)cc2)C(=O)c2ccccc2C1=O	?	19%	-23%	?	-5%	3.5µM*
OCCN=c1cc(-c2ccccc2)oc2ccc(Cl)cc12	-5%	89µM*	?	-8%	2%	?
Cc1cc(C)cc(NC(=O)Cn2c(-c3cncs3)nc3ccccc32)c1	/	?	-11%	-14%	/	89µM*
COc1ccc(C(=O)C=Cc2ccc3c(c2)OCO3)cc1OC	-1%	/	/	/	-10%	/
CCc1ccc2nc(N(Cc3cccnc3)C(=O)Cc3ccccc3)sc2c1	/	0%	-23%	-11%[60.1 µM]	-3%	-13%
O=C(Nc1ccc2nsnc2c1)C1CC1	-35%[57.1 µM]	-2%	3%	-11%	0%	22%
Ic1ccc(Nc2nc(NCCN3CCOCC3)nc(N3CCOCC3)n2)cc1	/	/	-18%	-2%	/	3%
N#Cc1c(N(CCO)CCO)nc(N)c2c(N)nc3c(c12)CC(=O)N3Cc1cccs1	-14%	2%	-24%	-9%	40µM*	3.5µM*
SMILES	WRN helicase inh	Pol beta inh	FEN1 inh	POLK inh	Pol eta inh	POLI inh
Cc1ccc(S(=O)(=O)Cc2nc(-c3ccc(C(=O)NCc4ccccc4F)cc3)oc2C)cc1	/	?	-1%	-10%	/	?
Nn1c(SCC(=O)NC(=O)NCc2ccco2)nnc1-c1ccc(OC(F)F)cc1	-4%[11.6 µM]	?	-8%	?	8.9µM*	?
CC(=O)c1cccc(NC(=O)CSc2ccc(-c3sc(C)nc3C)nn2)c1	-9%	79µM*	-9%	-10%	-4%	-21%
C(=C\c1nc2ccccc2o1)/c1ccc2c(c1)OCO2	/	/	-1%	1%	/	10%
COc1ccc(CN2C(=O)C(NC(=O)c3ccccc3C)(C(F)(F)F)N=C2c2ccccc2)cc1 (stereo not given)	/	-7%	0%	-5%	-13%	2%
Cc1ccc(S(=O)(=O)N2CCCCC2)cc1NC(=O)Cn1ncc(Cl)c(Cl)c1=O	-17%	/	23%	4%	56µM*	?
COc1ccc(/C=C2\SC(N)=NC2=O)cc1Br	-32%	40µM*	-2%	-20%	?	?
O=C(O)COc1ccccc1C(Nc1cccnc1)c1cc(Cl)c2cccnc2c1O (stereo not given)	?	-29%	?	?	79µM*	?
CNCC(=O)NC(CCCN=C(N)N)C(=O)NC(C(=O)NC(Cc1ccc(O)cc1)C(=O)NC(C(=O)NC(Cc1cnc[nH]1)C(=O)N1CCCC1C(=O)NC(C)C(=O)O)C(C)C)C(C)C (stereo not given)	/	/	/	3%[19.4 µM]	/	/
Cc1ccc(-n2cccc2/C=C2\C(=N)N3N=C(C(C)C)SC3=NC2=O)cc1	-6%	28µM*	?	-11%	-12%	12%
CCOc1ccc(-c2c(C)nn3c(-c4ccccc4)c(C(=O)NCCOC)cnc23)cc1OCC	/	4%	-3%	3%	/	-16%
O=C(Nc1ccc(O)cc1)c1ccc2c(c1)C(=O)N(N1C(=O)c3ccccc3C1=O)C2=O	-13%	?	-15%	-14%	2%	-20%
COc1ccc(Cl)cc1NC(=O)CN1C(=O)C(C)(C)c2cc(S(=O)(=O)N3CCCCC3)ccc21	/	10%	-13%	-12%[60.1 µM]	-18%	3%
COc1ccc2nc(NC(=O)c3ccc(S(=O)(=O)N4CCC(C)CC4)cc3)sc2c1	/	-12%	-2%	-4%[60.1 µM]	-13%	-7%
CCCCCC(=O)/C=C/C=C\CCCCCCCC(=O)O	/	/	/	2%[19.4 µM]	/	/
COc1ccc(CNc2ccnc(-c3cccc(C#N)c3)n2)c(OC)c1	/	/	/	-6%[60.1 µM]	/	/
CN(Cc1ccco1)c1ccnc(-c2ccccc2C(F)(F)F)n1	/	/	/	-7%[60.1 µM]	/	/
CCN(CC(=O)Nc1ccc(NC(C)=O)cc1)C(=O)c1cccc(-n2cccc2)c1	-29%	/	6%	-42%	?	56µM*
C=CCOc1c(Cl)cc(CNc2ccc(C)c(Cl)c2)cc1OC	/	21%	/	/	/	/
Cc1nc(S/C(=C/c2ccc(-c3cc(Cl)ccc3C)o2)C(=O)O)n[nH]1	-7%[11.6 µM]	?	?	?	?	?
Cc1ccc(NC(=O)Nc2cn(C)c(=O)c3ccccc23)c(Cl)c1	/	?	15%	-14%	5%	71µM*
CNC(=O)c1nnsc1S(=O)(=O)c1ccc(Cl)cc1	7.9µM*	1%	-10%	-11%	4%	?
CN(C1=C(NC(=O)c2ccccc2)C(=O)c2ccccc2C1=O)C1CCS(=O)(=O)C1 (stereo not given)	-1%	?	2%	6%[60.1 µM]	79µM*	7.9µM*
CSCCC(NS(=O)(=O)c1ccc(C)c(C(=O)O)c1)C(=O)O (stereo not given)	1%[11.6 µM]	25µM*	2%	-15%	?	-22%
CCC(C(=O)O)C1OC(C(C)C(O)C(C)C(=O)C(CC)C2OC3(C=CC(O)C4(CCC(C)(C5CCC(O)(CC)C(C)O5)O4)O3)C(C)CC2C)C(C)CC1C (stereo not given)	/	/	/	-2%[19.4 µM]	/	/
